Reference: PubChem BioAssay (NCATS)
Inconclusive results are not listed. Unmarked numbers belong to inactive results. Calls of active or inactive are those of the source. Calls follow the shape of the dose curve; as a rule, active = well fitted cell-killing curve with a large enough effect; inconclusive = small, poorly fitted or top-dose-only effect; inactive = no such curve, though single readings can be large or run the other way.

assay: Quantitative High-Throughput drug screen in 47 multiple myeloma cell lines against the NCATS MIPE library collection: NCIH929_DSMZ cell viability assay (AID 1918978); details: NCI-H929 myeloma viability, CellTiter-Glo ATP, 48 h; series mostly up to 45.8 µM; viability, % of control: at the top concentration; also: nearly all actives have a fitted effect of over 35% in size
Description: PI: Beverly A. Mock Ph.D.
Laboratory of Cancer Biology and Genetics,
Center for Cancer Research, National Cancer Institute,
National Institute of Health, Bethesda, Maryland
Drug resistance and disease progression are common in multiple myeloma (MM) patients, underscoring the need for new therapeutic combinations. […] We hypothesized that effective combinations would reduce MYC expression and enhance p16 activity. […] These preclinical data identify potentially useful drug combinations for evaluation in drug-resistant MM and reveal potential mechanisms of combined drug sensitivity.
Described herein is the primary MIPE qHTS used to cherrypick compounds. Validated compounds were then further tested for potential synergistic activiy.
[1] Peat TJ, Gaikwad SM, Dubois W, Gyabaah-Kessie N, Zhang S, Gorjifard S, Phyo Z, Andres M, Hughitt VK, Simpson RM, Miller MA, Girvin AT, Taylor A, Williams D, D'Antonio N, Zhang Y, Rajagopalan A, Flietner E, Wilson K, Zhang X, Shinn P, Klumpp-Thomas C, McKnight C, Itkin Z, Chen L, Kazandijian D, Zhang J, Michalowski AM, Simmons JK, Keats J, Thomas CJ, Mock BA. Drug combinations identified by high-throughput screening promote cell cycle transition and upregulate Smad pathways in myeloma. Cancer Lett. 2023 Aug 1;568:216284. doi: 10.1016/j.canlet.2023.216284. Epub 2023 Jun 24. PMID: 37356470; PMCID: PMC10408729.
SEQUENCE No. (e.g., 1, 2, 3, etc.); […] (e.g., Cells, Incubation, Reagent, etc.); VALUE and DESCRIPTION.
1; Cells; 5 uL; white, solid bottom 1536-well Greiner assay plate.
2; Compounds; 23 nL; Kalypsis pin tool (Wako USA) equipped with a 1536-well pin head to transfer to the assay plates.
3; Incubation; 48 hours; 37C incubation.
4; Reagent;5uL; CellTiter Glo (Promega).
5; Detector; 425V; Luminescence; Viewlux PerkinElmer.
NOTES (numbers refer to Sequence numbers above)
1. The cell-based screening methods employed in this study were like those previously published. Briefly, the corresponding myeloma cell lines were screened in 1,536-well plates with 500 cells, 5-uL per well for inhibition of cell viability (assessed by measuring ATP levels with CellTiterGlo).
2. NCATS MIPE 4.0 library of approved and investigational drugs were added using the Kalypsis pin tool. Wells treated with DMSO only for 100% viability and media only for 0% viability were used as controls.
3. The assay plates were covered and incubated for 48 hours in a 37C, 5% CO2 incubator with controlled humidity.
4. After 48 hours, CellTilter-GloTM luminescent substrate mix (Promega) reagent was added to the assay plate and plates we incubated for 5 min at room temperature.
5. Signal was measured as median relative luminescence units on a ViewLux (PerkinElmer) multiplate reader.
[1] Heske CM, Davis MI, Baumgart JT, Wilson K, Gormally MV, Chen L, Zhang X, Ceribelli M, Duveau DY, Guha R, Ferrer M, Arnaldez FI, Ji J, Tran HL, Zhang Y, Mendoza A, Helman LJ, Thomas CJ. Matrix Screen Identifies Synergistic Combination of PARP Inhibitors and Nicotinamide Phosphoribosyltransferase (NAMPT) Inhibitors in Ewing Sarcoma. Clin Cancer Res. 2017 Dec 1;23(23):7301-7311. doi: 10.1158/1078-0432.CCR-17-1121. Epub 2017 Sep 12. PMID: 28899971; PMCID: PMC6636827.
Potency is read from the fitted curve at half-maximal effect.

Structure (SMILES) | Potency | viability, % of control [%]
COCCn1c2c([n+](Cc3cnccn3)c1C)C(=O)c1ccccc1C2=O | 33.2 nM (active) | 
COc1cc2c(Oc3ccc(-c4cnc(Nc5ccc(F)cc5)n(C)c4=O)cc3F)ccnc2cc1OCCCN1CCOCC1 | 2640 nM (active) | 
NC(=O)Nc1cc(-c2cccc(F)c2)sc1C(=O)N[C@H]1CCCNC1 | 2640 nM (active) | 
N#CCNC(=O)c1ccc(-c2ccnc(Nc3ccc(N4CCOCC4)cc3)n2)cc1 | 9350 nM (active) | 
CC[C@@]1(O)C(=O)OCc2c1cc1n(c2=O)Cc2cc3cc(O)ccc3nc2-1 | 296 nM (active) | 
COc1c(N2C[C@@H]3CCCN[C@H]3C2)c(F)cc2c(=O)c(C(=O)O)cn(C3CC3)c12 |  | 116
CCN(CC)CCNC(=O)c1ccc2nc(-c3ccccc3)c(-c3ccc(CN4CCC(n5c(=O)[nH]c6ccccc65)CC4)cc3)nc2c1 | 743 nM (active) | 
O=C(O)CCCc1c[nH]c2ccccc12 |  | 101
Cc1ccc(NC(=O)C2(c3ccc4c(c3)OC(F)(F)O4)CC2)nc1-c1cccc(C(=O)O)c1 | 235 nM (active) | 
COC(=O)[C@]12CCC(C)(C)C[C@@H]1[C@@H]1C(=O)C=C3[C@@]4(C)C=C(C#N)C(=O)C(C)(C)[C@@H]4CC[C@@]3(C)[C@]1(C)CC2 | 235 nM (active) | 
O=C(O)[C@H](Cc1c[nH]c2ccccc12)N1C(=O)c2ccccc2C1=O | 54000 nM (active) | 
COc1cc(Nc2ncc(F)c(Nc3ccc4c(n3)N(COP(=O)(O)O)C(=O)C(C)(C)O4)n2)cc(OC)c1OC | 3720 nM (active) | 
COc1ccc(C=Cc2cc(OC)c(OC)c(OC)c2)cc1O |  | 12.4
Cc1ccc(C(=O)Nc2ccc(CN3CCN(C)CC3)c(C(F)(F)F)c2)cc1C#Cc1cnc2cccnn12 | 935 nM (active) | 
O=C1CCC[C@@H]2[C@H]3CCC[N+]4([O-])CCC[C@@H](CN12)[C@@H]34 (stereo not given in full) |  | 99.9
Cc1ccc(C(N)=O)cc1Nc1nccc(-c2cn(C(C)C)c3cnccc23)n1 | 2960 nM (active) | 
CCN1CCN(CC(=O)Nc2ccc(-c3cccc4c(=O)cc(N5CCOCC5)oc34)c3sc4ccccc4c23)CC1 | 187 nM (active) | 
Cc1ccc(C(=O)Nc2cccc(C(F)(F)F)c2)cc1-c1ccc2nc(NCCN3CCOCC3)ncc2c1 | 5260 nM (active) | 
COc1cc(C(=O)NS(=O)(=O)c2ccccc2C)ccc1Cc1cn(C)c2ccc(NC(=O)OC3CCCC3)cc12 | 18700 nM (active) | 
C[C@@H]1CN(CC(=O)Nc2ccc3c(c2)Cc2cccc(-c4cc(=O)cc(N5CCOCC5)o4)c2S3)C[C@H](C)O1 | 5900 nM (active) | 

Structure (SMILES) | Potency | viability, % of control [%]
CC(C)c1cc(-c2n[nH]c(=O)n2-c2ccc3c(ccn3C)c2)c(O)cc1O | 20.9 nM (active) | 
CNC(=O)c1nn(C)c2c1C(C)(C)Cc1cnc(Nc3ccc(N4CCN(C)CC4)cc3)nc1-2 | 2640 nM (active) | 
CN(C)CCCN=c1c2ccccc2n(C)c2[nH]c(=O)n(C)c(=O)c12 | 11800 nM (active) | 
CC1(C)CC(=O)c2c(C(F)(F)F)nn(-c3ccc(C(N)=O)c(NC4CCC(OC(=O)CN)CC4)c3)c2C1 (stereo not given) | 148 nM (active) | 
CNC(=O)c1c(F)cccc1Nc1nc(Nc2cc3c(cc2OC)CCN3C(=O)CN(C)C)nc2[nH]ccc12 | 83.3 nM (active) | 
C[C@@H](Oc1cc(-c2cnn(C3CCNCC3)c2)cnc1N)c1c(Cl)ccc(F)c1Cl | 3320 nM (active) | 
CN(C)Cc1c(C(=O)NCCOc2ccc(C(=O)NO)cc2)oc2ccccc12 | 1050 nM (active) | 
C1=CCOCc2cc(ccc2OCCN2CCCC2)Nc2nccc(n2)-c2cccc(c2)OCC1 | 2350 nM (active) | 
NC1(Cc2ccc(Cl)cc2)CCN(c2ncnc3[nH]ccc23)CC1 | 935 nM (active) | 
CCNC(=O)Nc1ccc2ncc(Nc3ccc(C)cc3)nc2n1 | 7430 nM (active) | 
O=C(NCCCNc1nc(Nc2cccc(NC(=O)N3CCCC3)c2)ncc1I)c1cccs1 | 5900 nM (active) | 
O=C(NC1CCNCC1)c1[nH]ncc1NC(=O)c1c(Cl)cccc1Cl | 418 nM (active) | 
CC[C@@H]1C(=O)N(C)c2cnc(Nc3ccc(C(=O)NC4CCC(N5CCN(CC6CC6)CC5)CC4)cc3OC)nc2N1C(C)C (stereo not given in full) | 1320 nM (active) | 
O=C(C=Cc1cccnc1)NCCCCC1CCN(C(=O)c2ccccc2)CC1 | 13.2 nM (active) | 
Nc1ccn([C@@H]2CS[C@H](CO)O2)c(=O)n1 | 38200 nM (active) | 
CC1COC2(CCN(c3nc(=O)c4cc(C(F)(F)F)cc([N+](=O)[O-])c4s3)CC2)O1 (stereo not given) |  | 117
COC(=O)C1=C(C)NC(C)=C(C(=O)OCCN2CCN(C(c3ccccc3)c3ccccc3)CC2)C1c1cccc([N+](=O)[O-])c1 (stereo not given) |  | 109
CCCNC(=O)Nc1ccc(Oc2ncnc3cc(OC)c(OC)cc23)cc1Cl |  | 99.1
CC(C)(C)c1cnc(CSc2cnc(NC(=O)C3CCNCC3)s2)o1 | 264 nM (active) | 
Cc1nc(N)ncc1-c1nc(N2CCOCC2)c2sc(C(C)(C)O)cc2n1 | 52.6 nM (active) | 
